This is an account of results in PubChem BioAssay AID488839 (Broad Institute, 2010).

Structures are written as SMILES. Among all 330,000 compounds or so, about 35 (0.01%) were called active. Not all results are given here. Unmarked numbers belong to inactive results.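 How the source made its calls: active means highest replicate inhibition of at least 50% and at least 75% of replicates reaching 50%; inconclusive means only one of the two criteria met; inactive means both criteria failed.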

For this assay, the target named is Cyclin-dependent kinase 5 (Homo sapiens) + Cyclin-dependent kinase 5 activator 1 (Homo sapiens) (UniProt Q00535+Q15078). Put plainly: inhibitors of human CDK5/p35 kinase, primary screen, biochemical, single concentration (AID 488839).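 Further: plate controls were DMSO neutral control for no effect and GW8510 at 10 µM for full effect.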 Conditions: Recombinant CDK5/p35, ADP-Glo luminescence, 60 min; at 10 µM; active compounds read high. A general note: ADP-Glo first removes unused ATP, then detects ADP through luciferase.
Sequence of Cyclin-dependent kinase 5 (Homo sapiens) + Cyclin-dependent kinase 5 activator 1 (Homo sapiens) (Q00535 whole entry, looked up): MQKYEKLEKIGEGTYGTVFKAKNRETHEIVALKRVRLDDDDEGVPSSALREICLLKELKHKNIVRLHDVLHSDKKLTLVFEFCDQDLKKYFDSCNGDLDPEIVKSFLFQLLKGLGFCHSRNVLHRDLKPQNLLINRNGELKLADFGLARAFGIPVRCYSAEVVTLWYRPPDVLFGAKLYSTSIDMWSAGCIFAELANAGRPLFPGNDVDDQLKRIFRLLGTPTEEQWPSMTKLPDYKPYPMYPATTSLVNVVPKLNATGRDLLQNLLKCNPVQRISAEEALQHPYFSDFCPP
Sequence of Cyclin-dependent kinase 5 (Homo sapiens) + Cyclin-dependent kinase 5 activator 1 (Homo sapiens) (Q15078 whole entry, looked up): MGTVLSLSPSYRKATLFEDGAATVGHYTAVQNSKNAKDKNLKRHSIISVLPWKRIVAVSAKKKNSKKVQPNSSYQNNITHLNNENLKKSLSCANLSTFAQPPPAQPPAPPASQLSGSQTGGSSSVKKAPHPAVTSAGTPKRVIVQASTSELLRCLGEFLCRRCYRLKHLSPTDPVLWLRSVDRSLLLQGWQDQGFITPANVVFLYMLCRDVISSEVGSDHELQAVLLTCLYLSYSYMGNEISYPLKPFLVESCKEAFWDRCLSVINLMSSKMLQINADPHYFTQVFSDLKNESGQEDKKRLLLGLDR
A word on the inhibition: it is the change of the read-out against control, counted positive when it falls. Regarding `COc1ccc(-c2csc3nc(-c4ccccc4F)oc(=O)c23)cc1OC`, the inhibition was -0.745%.

For the molecule `CCCN1CNC(=S)N(CCc2ccccc2)C1`, the inhibition was 0.897%. Take `OCc1n[nH]c(CO)n1`: the inhibition was -0.355%. For the molecule `CC(C)COC(=O)n1c(=O)oc2ccc(S(=O)(=O)N3CCCCC3)cc21`, the inhibition was -6.42%. In the case of `COc1ccc(NC(=O)CC2C(=O)NC3CCCCC3N2C(=O)c2ccc(F)cc2)cc1` (stereo not given), the inhibition is 0.318%. In the case of `CN(CC(=O)Nc1ccc(F)cc1)CC(=O)N1CCCCC1` it was 1.08%; in that of `Cc1coc2c(O)cc3c(c12)OC1(N2CCCCC2)C(=O)NCCCC31` (stereo not given), -0.717%; in that of `CCCCN1C(=O)C(C)=C(C)C1OCCc1ccc(OC)c(OC)c1` (stereo not given), 1.7%. Consider `N/C(=N\OC(=O)Nc1ccccc1)c1ccno1`, for which the inhibition is -1.08%. For `Cc1c2cnn(-c3ccccc3)c(=O)c2c(C)n1CCCC(=O)N1CCN(C)CC1`, the inhibition was 0.518%. Turning to `COc1ccccc1NC(=O)CSc1nnc(-c2ccoc2C)n1CCc1ccccc1`, the inhibition was -0.569%. In the case of `COc1ccccc1NC(=O)c1ccc(N2CC3CC(C2)c2cccc(=O)n2C3)c(NC(=O)c2cccnc2)c1` (stereo not given) it was -1.98%; in that of `CC1C(C)N(C(=O)CCl)c2ccccc2N1C(=O)CCl` (stereo not given), 1.01%. On to `C[C@H](NC(=O)C1CC(=O)N(c2ccc3c(c2)OCO3)C1)C(=O)NCc1ccco1` (stereo not given in full), for which the inhibition is -0.436%.

Turning to `CCc1n[nH]c(=S)n1/N=C/c1c[nH]c2ccc(Br)cc12`, the inhibition was 2.39%. Consider `COC(=O)Cc1ccc(OCC(=O)NC2CCCC2)cc1`, for which the inhibition was 0.995%.

Take `O=C(Nc1c2c(nn1-c1ccc(F)cc1)CS(=O)C2)C12CC3CC(CC(C3)C1)C2` (stereo not given): the inhibition was -0.258%. Regarding `Cc1cccc(C(=O)NCc2nnc(SC(C)C(=O)Nc3nnc(C)s3)n2C)c1` (stereo not given), the inhibition was 1.14%. Regarding `COc1ccc(Cl)cc1NC(=O)COC(=O)C(CC(C)C)N1C(=O)C2CC=CCC2C1=O` (stereo not given), the inhibition was -0.94%. In the case of `CCOC(=O)c1ccc2[nH]c(C)c(CN3CCN(C)CC3)c(=O)c2c1` it was -4.67%; in that of `COc1ccc(OC)c(NC(=O)CN(Cc2ccc(Cl)cc2)S(C)(=O)=O)c1`, 0.423%; in that of `O=C(CSc1nnc(SCc2ccc(Cl)cc2)s1)N/N=C/c1ccccc1Cl`, -1.05%. As for `O=S(=O)(NCCSc1ccccn1)c1ccc(Cl)cc1`, the inhibition is 0.39%. In the case of `O=C(C1CCN(C2CCN(Cc3ccc4cc(F)ccc4n3)CC2)CC1)N1CCCC1` it was 0.175%; in that of `COc1ccc(C(=O)Cn2nnc(-c3ccc(N4CCOCC4)cc3)n2)cc1OC`, -3.2%.
